This is part of a sample that, as a whole, favours compounds with a hit. Of some 83,000 tested, about 20% had one in any assay.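 Single-dose data. Exposure time 48 hours. Values below 10 considered active.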 A number with no mark means an inactive call. Calls of active or inactive are those of the source.

We go through 13 compounds from PubChem BioAssay (NCI).

Test systems include HCT-15 colon; HT29 colon; SNB-75 CNS; SNB-19 CNS; U251 CNS; PC-3 prostate; SK-MEL-5 melanoma; UACC-62 melanoma; LOX IMVI melanoma; SK-MEL-28 melanoma.
Assay in all cases: NCI-60 one-dose screen, 48 h (100 = growth as untreated, 0 = no growth, -100 = all killed)
Settings in all cases: 10 µM unless noted

With `COc1ccc(-c2cc(C(=O)N3N=C(c4ccc(N)cc4)CC3c3ccccc3)c3ccccc3n2)cc1` (stereo not given), the growth was 24.6% in the test with HCT-15 colon; 10.3% in the test with HT29 colon; -1.79% (active) in the test on SNB-75 CNS; 47.8% with SNB-19 CNS; 36.9% in the test with U251 CNS; 32.5% in the test with PC-3 prostate. In addition, the growth with SK-MEL-5 melanoma was 36.2%; in the test with UACC-62 melanoma, 40.3%; in the test on LOX IMVI melanoma, 39.7%; in the test on SK-MEL-28 melanoma it was 53.1%.
`Cn1c(=O)c2c(c3ccccc31)OC(N)=C(C#N)C21C(=O)c2ccccc2C1=O`: the growth in the test with HCT-15 colon was 96.1%; in the test with HT29 colon, 102%; in the test with SNB-75 CNS it was 76.8%; in the test with SNB-19 CNS, 88.2%; in the test with U251 CNS it was 101%; in the test on PC-3 prostate it was 80.8%. The growth in the test with SK-MEL-5 melanoma was 94.9%; with UACC-62 melanoma, 89.8%; in the test on LOX IMVI melanoma it was 97.5%; with SK-MEL-28 melanoma, 104%.
For the compound `C#CC#CC#CC#CC#CC#CC#CC#CC[C@H]1OC[C@@H](COC(=O)O[C@@H](C(=O)O[C@H]2C[C@@]3(O)[C@@H](OC(=O)c4ccccc4)[C@@H]4[C@]5(OC(C)=O)CO[C@@H]5C[C@H](O)[C@@]4(C)C(=O)[C@H](OC(C)=O)C(=C2C)C3(C)C)[C@@H](NC(=O)c2ccccc2)c2ccccc2)O1`, the growth in the test on HCT-15 colon was 95.2%; with HT29 colon, 7.9% (active); with SNB-75 CNS, 32.8%; in the test on SNB-19 CNS, 55.8%; in the test on U251 CNS, 43.4%; in the test with PC-3 prostate it was 45.7%. Moreover, the growth in the test with SK-MEL-5 melanoma was 64.8%; with UACC-62 melanoma, 50.9%; with LOX IMVI melanoma, 41.1%; in the test with SK-MEL-28 melanoma it was 62.8%.
For `COc1cccc(/C=C/C(=O)c2cc3c(N)c(C(=O)Nc4ccccc4C)sc3nc2C)c1`, the growth with HCT-15 colon is 8.29% (active); in the test with HT29 colon it was -5.29% (active); with SNB-75 CNS, 12.8%; in the test on SNB-19 CNS it was 11.4%; in the test with U251 CNS, 7.49% (active); in the test on PC-3 prostate it was 45.3%. Further, the growth with SK-MEL-5 melanoma was 52.4%; in the test on UACC-62 melanoma, 33.6%; in the test on LOX IMVI melanoma, -65.9% (active); in the test on SK-MEL-28 melanoma, 70.9%.
Turning to `COc1cc(C(=O)/C=C/c2c(-c3cccs3)nc3ccccn23)cc(OC)c1OC`, the growth was -7.46% (active) with HCT-15 colon; -25.8% (active) in the test with HT29 colon; -4.3% (active) in the test on SNB-75 CNS; 14.2% with SNB-19 CNS; 1.5% (active) with U251 CNS; 7.19% (active) with PC-3 prostate. Moreover, the growth in the test on SK-MEL-5 melanoma is -24.1% (active); in the test with UACC-62 melanoma, -33.1% (active); with LOX IMVI melanoma, -1.66% (active); in the test on SK-MEL-28 melanoma it was 8.11% (active).
As to `COc1cc2c(c(OC)c1OC)C(=O)CC(c1cccc(NC(=O)c3ccccc3Br)c1)O2` (stereo not given), the growth with HCT-15 colon was 88.6%; with HT29 colon it was 97.1%; with SNB-75 CNS it was 93.3%; in the test on SNB-19 CNS, 95.5%; with U251 CNS it was 91.5%; in the test with PC-3 prostate, 77.9%. For the same compound, the growth with SK-MEL-5 melanoma is 86.1%; in the test with UACC-62 melanoma, 72.2%; in the test on LOX IMVI melanoma it was 93.4%; in the test on SK-MEL-28 melanoma it was 111%.
As to `CCN1C(=O)N(CC)C2C1NN=c1s/c(=C\c3ccccc3Br)c(=O)n12` (stereo not given), the growth with HCT-15 colon is 8.51% (active); with HT29 colon it was 4.72% (active); with SNB-75 CNS it was 10.1%; in the test with SNB-19 CNS, 26.8%; in the test with U251 CNS it was 5.61% (active); with PC-3 prostate, 23.2%. For the same compound, the growth in the test with SK-MEL-5 melanoma was -17.6% (active); in the test on UACC-62 melanoma it was 24.5%; in the test with LOX IMVI melanoma it was 16.3%; with SK-MEL-28 melanoma, 57.4%.
Regarding `CCOC(=O)c1c2c(n3ccccc13)C(=O)c1ncccc1C2=O`, the growth is 22.4% in the test with HCT-15 colon; 47.6% in the test on HT29 colon; 34.3% in the test with SNB-75 CNS; 16.5% with SNB-19 CNS; 0.0106% (active) in the test with U251 CNS; 19.9% in the test on PC-3 prostate. Moreover, the growth is -17.8% (active) in the test with SK-MEL-5 melanoma, -25.8% (active) in the test with UACC-62 melanoma, 0.56% (active) in the test with LOX IMVI melanoma and 28.9% in the test with SK-MEL-28 melanoma.
As to `N#C/C(=C\c1ccc(-c2ccc(Cl)cc2)o1)c1ccc(Cl)cc1`, the growth in the test on HCT-15 colon is 79.2%; in the test on HT29 colon, 61.2%; in the test on SNB-75 CNS, 14%; with SNB-19 CNS, 62%; with U251 CNS, 21.6%; in the test on PC-3 prostate, 74.8%. The growth was 91.4% in the test on SK-MEL-5 melanoma, 78.7% in the test with UACC-62 melanoma, 49.2% in the test with LOX IMVI melanoma and 99.7% in the test with SK-MEL-28 melanoma.
Consider `COc1cc2oc(-c3cccc(NC(=O)c4ccc5c(c4)OCO5)c3)cc(=O)c2c(OC)c1OC`, for which the growth was 32.1% in the test on HCT-15 colon; 29.4% in the test with HT29 colon; 67.4% in the test on SNB-75 CNS; 45.6% with SNB-19 CNS; 32.5% in the test on U251 CNS; -12% (active) with PC-3 prostate. The growth in the test on SK-MEL-5 melanoma is 16.4%; in the test on UACC-62 melanoma, 50%; in the test on LOX IMVI melanoma it was 39.5%; with SK-MEL-28 melanoma, 55.1%.
For the compound `CC(C(=O)O)n1c(O)c(C=Nc2cccnc2)sc1=S` (stereo not given), the growth is 98.4% in the test with HCT-15 colon; 111% in the test with HT29 colon; 80.3% in the test with SNB-75 CNS; 91.4% with SNB-19 CNS; 86.3% in the test with U251 CNS; 88% with PC-3 prostate. Further, the growth in the test on SK-MEL-5 melanoma is 95.5%; with UACC-62 melanoma it was 88.8%; in the test with LOX IMVI melanoma, 101%; with SK-MEL-28 melanoma it was 113%.
Turning to `N#Cc1c(-c2ccccc2)cc(-c2ccccc2)n(CCCC(=O)NO)c1=O`, the growth in the test on HCT-15 colon is 19.1%; with HT29 colon it was 20.9%; in the test with SNB-75 CNS, -23.6% (active); with SNB-19 CNS it was 43.5%; in the test on U251 CNS it was 26.8%; in the test on PC-3 prostate it was 35.5%. Moreover, the growth was -13.6% (active) in the test on SK-MEL-5 melanoma, 9.37% (active) with UACC-62 melanoma, 8.85% (active) with LOX IMVI melanoma and 33.4% in the test on SK-MEL-28 melanoma.
Turning to `CN(C)c1ccc(/C=C/C(=O)c2ccccc2)cc1`, the growth with HCT-15 colon was 62.1%; with HT29 colon, 62.5%; in the test with SNB-75 CNS, 100%; in the test with SNB-19 CNS, 90.4%; in the test on U251 CNS, 69.3%; with PC-3 prostate, 71.6%. For the same compound, the growth in the test with SK-MEL-5 melanoma is 89.3%; in the test on UACC-62 melanoma, 93.1%; in the test with LOX IMVI melanoma it was 78.3%; in the test on SK-MEL-28 melanoma, 96.8%.
